The source of these data is PubChem BioAssay AID2401 (Southern Research Specialized Biocontainment Screening …, 2010).

Screen size: about 2,200 compounds; about 530 (24%) were called active.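 The calls were made as follows: active = inhibition above a set limit at one or more concentrations of the dose series; inactive = inhibition under that limit at every dose.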 Not all results are given here. Entries with a potency or affinity are not part of this list.

The nature of this assay: S. Typhimurium nonspecific reporter signal inhibition – Salmonella Typhimurium, GFP fluorescence, counter-screen for PhoP regulon inhibitor project, dose response (AID 2401).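 Also: S. typhimurium with Mg-insensitive nmpC-GFP reporter grown at 10 µM Mg2+; drop in reporter fluorescence reflects general culture growth inhibition.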 The note with it: 4 h; series mostly up to 150 µM. Background: Counterscreens check selectivity or assay interference.
Regarding `O=C1Nc2ccc(F)cc2C12SCCS2`, the result was inactive.
On to `CC(=S)c1c(C)cc2cc(C)ccn12`, for which the call was inactive.
Take `COc1ccc(N=c2cc(-c3ccc(OC)cc3)oc3ccccc23)cc1`: the compound was called inactive.
With `CN1C(=S)N(c2ccccc2)C(=O)/C1=C/c1ccco1`, the result was inactive.
Regarding `CCn1c(SCc2ccc(F)cc2)nc2ccccc2c1=O`, the compound was classed as inactive.
With `COC(=O)c1ccc(CSc2nnnn2-c2ccccc2)o1`, the compound was classed as inactive.
With `CCOC(=O)c1cnc2ccccc2c1Nc1ccc2c(c1)OCCO2` the entry was “inactive”; with `Cc1cccc(Nc2nc(N)nc(CN3CCN(c4ccccc4)CC3)n2)c1`, “inactive”.
On to `Nc1ccc(Nc2ccccc2)c(Cl)c1`, for which the outcome was inactive.
Take `CCOc1ccc(Nc2nc(NCCN3CCOCC3)nc(OC)n2)cc1`: the call was inactive.
With `CCOc1ccc(CNc2ccc(N3CCCC3)cc2)cc1` the entry was “inactive”.
For the compound `CCc1ccc(Nc2nc(N)nc(CSc3nc4ccccc4s3)n2)cc1`, the outcome was inactive.
As for `C=CCN=C(NC#N)SCc1ccccc1Cl`, the compound was classed as inactive.
With `Cc1ccc(NC(=O)C2CC(=O)NC(N3CCCCC3)=N2)cc1Cl` (stereo not drawn), the compound was classed as inactive.
As to `COC(=O)N1CCN(c2ccc(Cl)c(Cl)c2)CC1`, the call was inactive.
As for `O=C(COc1ncnc2sccc12)N1CCN(S(=O)(=O)c2ccc(Cl)cc2)CC1`, the compound was classed as inactive.
In the case of `CC1CCN(C(c2cc3cc4c(cc3[nH]c2=O)OCO4)c2nnnn2CC2CCCO2)CC1` (stereo not drawn), the result was inactive.
In the case of `CCOC(=O)C[n+]1c(C)sc2ccc(OC)cc21` it was “inactive”.
`COc1ccc(C)cc1Nc1nc(-c2c(C)[nH]c3ccccc23)cs1`: the compound was called inactive.
With `CCOC(=O)c1c(N)ssc1=S`, the call was inactive.
As for `O=c1[nH]c(NCc2ccco2)nnc1Cc1ccccc1Cl`, the call was inactive.
In the case of `N/C(=N\OC(=O)c1ccc(F)cc1)c1nonc1N` it was “inactive”; in that of `O=C(c1ccccc1)N1CCN(c2ccc([N+](=O)[O-])c(NCc3ccco3)c2)CC1`, “inactive”.
As for `O=C(NC(=Nc1ccccc1)N1CCOCC1)Nc1ccccc1`, the compound was classed as inactive.
For `COc1ccc(C(=O)On2c(-c3ccc(Br)cc3)nc3ccccc3c2=O)cc1`, the call was inactive.
With `Cc1cc(-c2csc(N)n2)c(C)n1-c1ccccc1`, the call was inactive.
With `N#CC1=C(N)N=C(SCc2cccc3ccccc23)C(C(N)=O)C12CCCCC2` (stereo not drawn) the entry was “inactive”; with `CCCCC1CCC(C(=O)Nc2ccccc2)CC1` (stereo not drawn), “inactive”.
In the case of `Cc1ccc(CCNC(=O)C2CCCN(S(=O)(=O)c3c(C)noc3C)C2)cc1` (stereo not drawn), the result was inactive.
In the case of `c1ccc2c(c1)ncn2CCCCOc1ccc2c(c1)CCC2`, the call was inactive.
In the case of `O=C(c1ccc(CSc2nc3ccncc3[nH]2)cc1)N1CCN(c2cccc(Cl)c2)CC1` it was “inactive”; in that of `CC(=O)N1N=C(c2ccco2)CC1c1ccc(Br)cc1` (stereo not drawn), “inactive”.
Take `OCCCNc1nc(-c2ccc(Cl)cc2)nnc1-c1ccc(Br)cc1`: the result was inactive.
